# Reference: PubChem BioAssay AID1117263 (The Scripps Research Institute Molecular Screening Center, 2014)
# Hit rate of the full screen: of about 2,300 compounds, about 300 (13%) were called active. Not all results are given here. A number with no mark means an inactive call.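 How the source made its calls: active means mean inhibition of the replicates above the hit cutoff set in the primary screen (cut at about 17% in these data); inactive means the rest.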
# Target: Sialate O-acetylesterase (Homo sapiens) (UniProt Q9HAT2)
# Sequence (Q9HAT2 whole entry, looked up): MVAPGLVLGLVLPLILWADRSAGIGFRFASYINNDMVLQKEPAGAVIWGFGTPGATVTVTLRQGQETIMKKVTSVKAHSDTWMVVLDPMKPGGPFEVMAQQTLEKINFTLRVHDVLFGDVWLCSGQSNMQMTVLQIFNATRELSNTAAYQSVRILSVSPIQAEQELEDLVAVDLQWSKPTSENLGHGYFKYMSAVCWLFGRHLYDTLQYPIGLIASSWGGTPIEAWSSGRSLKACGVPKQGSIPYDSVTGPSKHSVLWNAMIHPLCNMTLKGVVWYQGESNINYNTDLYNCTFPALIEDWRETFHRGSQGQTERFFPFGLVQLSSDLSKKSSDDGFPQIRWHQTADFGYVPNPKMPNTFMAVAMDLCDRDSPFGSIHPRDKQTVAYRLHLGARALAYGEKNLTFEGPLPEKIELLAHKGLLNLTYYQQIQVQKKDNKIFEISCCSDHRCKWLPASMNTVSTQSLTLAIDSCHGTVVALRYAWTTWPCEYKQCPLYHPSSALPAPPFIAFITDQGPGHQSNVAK
# Assay: human SIAE inhibitors, retest, confirmation, biochemical, fluorescence polarization, FP-Rh probe, triplicate (AID 1117263);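 further: 0% = SIAE with DMSO and probe and 100% = probe without SIAE; inhibitors lower polarization as more probe stays unbound to SIAE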
# Settings: SIAE FP-Rh activity-based probe, at 9.66 µM, stronger effect = higher value
row,SMILES,inhibition
1,CCOC(=O)C1Sc2[nH]c(=O)sc2C(c2ccc(Cl)cc2)C1C(=O)OCC (stereo not drawn),5.84%
2,CC(C)c1cc(N=O)cc(C(C)C)c1O,-26.2%
3,O=C(N/N=C/c1ccc(O)c2ccccc12)c1cccnc1,-1.25%
4,Cc1ccnc(NS(=O)(=O)c2ccc(NC(=O)c3ccc(S(=O)(=O)N4CCOCC4)cc3)cc2)n1,1.77%
5,Cc1ccc(/C=N/NC(=O)c2cc3ccccc3cc2O)o1,3.65%
6,NNC(=O)c1oc2nc(-c3ccccc3)cc(-c3ccco3)c2c1N,56% (active)
7,O=C(N/N=C/c1sc(N2CCCCC2)nc1-c1cccs1)c1cccnc1,16.6%
8,O=C1CCCC(O)=C1N=Nc1ccc(S(=O)(=O)N2CCOCC2)cc1,3.36%
9,CCN(C(=O)COC(=O)C1CCN(S(=O)(=O)c2ccc(C)c(C)c2)CC1)C1CCS(=O)(=O)C1 (stereo not drawn),2.26%
10,O=C(O)c1ccccc1N=N/C(=N/Nc1cc(S(=O)(=O)O)ccc1O)c1ccccc1,9.57%
11,COc1ccc(-c2csc(Nc3ccc(O)cc3)n2)cc1,2.15%
12,Nc1ccc2nc3c(=O)[nH]c(=S)[nH]c3nc2c1,32.7% (active)
13,COc1ccc(NC(=O)/C(N=Nc2cccc(S(=O)(=O)Nc3ccc(SC(F)F)cc3)c2)=C(\C)O)cc1,-11.2%
14,Oc1ccc(C2Nc3cccc4cccc(c34)N2)cc1,29.6% (active)
15,COc1ccc2nc(Nc3nc4cc5c(cc4s3)OCCO5)sc2c1,0.67%
16,Cc1[nH]c2ccccc2c1C(=O)CSCC(=O)O,-9.03%
17,S=C(Nc1ccc(Br)cc1)NC1CCN(Cc2ccccc2)CC1,2.28%
18,COC(=O)C1=C(NC(=O)C(C)(C)C)CCS1,0.95%
19,COc1ccc(OC)c(CN2CCN(C(=O)CNC(=O)c3cc(C)cc(C)c3)CC2)c1,-0.63%
20,CCCCC[C@H](C)N1C[C@@H](COCc2ccccc2)Oc2cc(N3CC[C@@H](N(C)C)C3)ccc2S1(=O)=O,23.2% (active)
21,Cc1ccc(C(=O)N/C(=C/c2ccc(-c3cccc([N+](=O)[O-])c3)o2)C(=O)NCCCN(C)C)cc1,0.77%

row,SMILES,inhibition
1,CNC(=S)NNC(=O)c1oc2nc(-c3ccccc3)cc(-c3ccco3)c2c1N,3.72%
2,Cc1ccc(Nc2nc(-c3ccc(O)cc3O)cs2)nc1,9.2%
3,c1ccc2[nH]c(-c3nc4ccccc4[nH]3)nc2c1,5.66%
4,O=C(CC[C@H]1O[C@@H](n2ccc(=O)[nH]c2=O)[C@H](O)[C@@H]1O)N[C@H](Cc1ccccc1)C(=O)NCCCN1CCCC1=O,32.5% (active)
5,CN1c2ccc(C=O)c3c(C=O)ccc(c23)N(C)C1(C)C,4.27%
6,CNC(=S)N/N=C/c1cn(Cc2ccc(C)cc2)c2ccccc12,9.36%
7,Cc1nc(-c2ccc(Cl)cc2)sc1C(=O)NN,-2.12%
8,COc1ccc(C2C(C(C)=O)=C(O)C(=O)N2CCc2c[nH]c3ccccc23)cc1 (stereo not drawn),0.13%
9,Oc1ccc(N=Cc2sc3ccccc3c2Cl)cc1,-0.14%
10,CN(Cc1ccc(C(F)(F)F)cc1)C(=O)[C@H]1O[C@@H](n2cnc3c(N)ncnc32)[C@H](O)[C@@H]1O,68.3% (active)
11,C[C@@H]1O[C@@H](OC[C@H]2O[C@@H](Oc3c(-c4ccc(O)cc4)oc4cc(O)cc(O)c4c3=O)[C@H](O)[C@@H](O)[C@@H]2O)[C@H](O)[C@H](O)[C@H]1O,6.07%
12,O=C(NN=C1CCC(=NNC(=O)c2cccnc2)CC1)c1cccnc1,6.57%
13,CC(C)=CCCC1(C)C=Cc2c(ccc3c2[nH]c2cc(O)c(C)cc23)O1 (stereo not drawn),2.11%
14,COc1ccccc1/C=C/C=N/NC(=O)CN1CCN(Cc2ccccc2)CC1,-1.91%
15,Cc1cc2ccccn2c1C(=O)c1cccc(F)c1,-0.9%
16,Cc1ccc(N=C2NC(=O)/C(=C/C=C/c3ccco3)S2)cc1C,-34.3%
17,COc1cc(C(=O)Nn2c(O)c(C3=c4ccccc4=NC3=O)sc2=S)ccc1O,34.8% (active)
18,CC(=O)CSc1nnc(CSc2ncccn2)n1C1CCCCC1,-1.2%
19,O=C(Nc1ccccc1N1CCCC1)c1ccc(F)c(S(=O)(=O)N2CCOCC2)c1,-3.75%
20,CCOC(=O)N1CCN(C(=O)CSc2ccc(Cl)cc2)CC1,-2.01%
21,O=C(NNc1c2ccccc2nc2ccccc12)c1cc2ccccc2cc1O,13.8%

row,SMILES,inhibition
1,CCn1c(SC)nc(O)c(C(c2ccc(OC)c(O)c2)c2c(O)nc(SC)n(CC)c2=O)c1=O,-4.61%
2,COc1ccc(CCNc2ncnc3nc[nH]c23)cc1OC,-2.94%
3,COc1ccc(C2OCC3(CO2)SC(=O)NC3=O)cc1OC (stereo not drawn),-9.1%
4,CCOc1ccc(NC(=O)C/C(C)=N/NC(=O)Cc2cccs2)cc1,4.73%
5,O=C(NC(=S)Nc1ccc(NC(=O)c2cccs2)cc1)c1ccc([N+](=O)[O-])cc1,15.2%
6,CCOC(=O)c1c(C)nn(-c2ncccc2NC(=O)CCC(=O)O)c1C,-3.52%
7,Oc1ccc(N=Cc2c(O)ccc3ccccc23)cc1,-1.4%
8,Cc1nc2ccc(C(=O)N3CCSCC3)cc2s1,-7.27%
9,CN(CC(=O)Nc1cccc(F)c1)CC(=O)Nc1cccc([N+](=O)[O-])c1,1.24%
10,CCOc1ccc(Cn2c(SCCCCC#N)nc3c2c(=O)n(C)c(=O)n3C)cc1OCC,3.27%
11,COCCOC(=O)c1sc(=S)n(CCOC)c1N,9.71%
12,Cc1ccc(C2Nc3cccc4cccc(c34)N2)cc1,7.48%
13,CC(=O)Nc1cccc([N+](=O)[O-])c1,1.2%
14,C=CCN1C(=O)[C@@H](CC(=O)NCC2CCCCC2)[C@]2(C(=O)OC)CCCCC=C12,4.13%
15,Cc1ccc(NC(=S)NCCN2CCOCC2)cc1,2.38%
16,CCOc1ccc(Nc2nc(Cc3nnc(SCC(=O)NC4CCCC4)n3C)cs2)cc1,5.78%
17,COc1ccc(/C=N/NC(=O)c2ccncc2)cc1CN1CCCc2ccccc21,22.8% (active)
18,CCOc1cc(N2CCOCC2)c(OCC)cc1NC(=O)COc1cccc2cccnc12,8.9%
19,O=C1CCN(C(=S)NCCc2ccccc2)CC1,-3.6%
20,CC(NS(=O)(=O)c1ccc(Cl)cc1)C(=O)Nc1ccc2c(c1)OCCO2 (stereo not drawn),-0.44%
21,O=C(O)Cc1sc(-c2ccccc2)nc1-c1cccs1,-3.2%

row,SMILES,inhibition
1,CCOC(=O)C1=C(c2ccccc2)O/C(=C(/C(=O)OC)C(F)(F)F)S1,-7.25%
2,CCOC(=O)C(=O)C1C(=O)Nc2ccccc21 (stereo not drawn),6.34%
3,CNS(=O)(=O)c1ccc2c(c1)[nH]c(=S)n2C,8.04%
4,CC(=O)Nc1ccc(S(=O)(=O)Nc2ccc(N3CCCCC3)cc2)cc1,4.68%
5,COc1ccc(-c2cc(C(=O)NC(Cc3c[nH]c4ccccc34)C(=O)O)c(C)o2)cc1OC (stereo not drawn),10.6%
6,CC(C)/C=N/NC(=O)c1cc(Br)ccc1O,4.2%
7,Cn1c(NN)nc2sc3c(c2c1=O)CCC3,11.8%
8,O=c1[nH]n(-c2ccc([N+](=O)[O-])cc2)c(=O)c2ccccc12,19% (active)
9,NS(=O)(=O)c1ccc(NC(=O)COC(=O)c2c3c(nc4ccccc24)/C(=C\c2ccc4c(c2)OCO4)CCC3)cc1,-152%
10,O=C(CSc1ccc(-c2ccco2)nn1)Nc1cccc(F)c1,0.25%
11,CCOc1ccc(Nc2nc(Cc3nnc(SCC(=O)c4ccc(C)cc4)o3)cs2)cc1,5.41%
12,CN(C)c1ccc(N/C=C/C(=O)C(F)(F)F)cc1,2.35%
13,COc1ccc(N2CCN(c3ccc([N+](=O)[O-])nc3)CC2)cc1,8%
14,Nc1ncnc2c1ncn2[C@@H]1O[C@H](C(=O)NCC(F)(F)F)[C@@H](O)[C@H]1O,44.1% (active)
15,CCn1c(=O)n(CC)c2cc(N3CCCC3)c(NC(=O)c3ccccc3Br)cc21,2.42%
16,NNc1nc2c(Cl)cccc2s1,5.82%
17,Cc1cc2ccccc2n1CCNC(=O)COc1ccc2ccccc2c1,9.71%
18,COC(=O)C(C)Sc1ccc2nnc(-c3cccc(F)c3)n2n1 (stereo not drawn),-0.98%
19,Oc1ccc2ccc3cccc[n+]3c2c1,4.67%
20,C/C=C/c1ccc(OCC(=O)OCC(=O)Nc2c(C)nn(-c3ccccc3)c2C)c(OC)c1,3.24%
